# Data published in the supplement of paper PMC8253809.
# Experiments:
# Assay in all cases: growth inhibition (% activity, log2 RLU normalised to DMSO / staurosporine); higher = more growth inhibition
# Details in all cases: 33 µM
# [1] = test system: DIPGX29 (H3.3 K27M diffuse intrinsic pontine glioma line)
# Summary of the method: (§1)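 For each approved drug, the growth-inhibition value is the replicate median of per-plate normalised CellTiter-Glo data. Luminescence was log2-transformed and expressed as % activity between solvent and positive control wells. Drugs were applied in triplicate at a single final concentration of about 33 μM for 7 days at 37 °C, 5% CO2 to pHGG cell lines and H9-derived neural stem cells.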
# [2] = test system: DIPGX37 (H3.3 K27M diffuse intrinsic pontine glioma line)
# Summary of the method: as §1
# [3] = test system: DIPGX7 (H3.3 K27M diffuse intrinsic pontine glioma line)
# Summary of the method: as §1
# [4] = test system: DIPGX9 (diffuse intrinsic pontine glioma line)
# Summary of the method: as §1
# [5] = test system: HGGX39 (paediatric high-grade glioma line)
# Summary of the method: as §1
# [6] = test system: HGGX6 (H3.3 G34R paediatric high-grade glioma line)
# Summary of the method: as §1
# [7] = test system: HNSC
# Summary of the method: as §1
# [8] = test system: SUDIPGIV (diffuse intrinsic pontine glioma line)
# Summary of the method: as §1
# [9] = test system: SUDIPGVI (diffuse intrinsic pontine glioma line)
# Summary of the method: as §1
# [10] = test system: SUDIPGXIII (diffuse intrinsic pontine glioma line)
# Summary of the method: as §1
Structure (SMILES),growth inhibition [1],growth inhibition [2],growth inhibition [3],growth inhibition [4],growth inhibition [5],growth inhibition [6],growth inhibition [7],growth inhibition [8],growth inhibition [9],growth inhibition [10]
CCOC(=O)[C@H](CCc1ccccc1)N[C@@H](C)C(=O)N1C(=O)N(C)C[C@H]1C(=O)O,-1.26%,0.599%,-0.344%,-0.304%,-1.03%,-1.84%,1.56%,-1.04%,-1.53%,1.71%
Cn1c(=O)c2c(ncn2CC2OCCO2)n(C)c1=O,0.735%,3.27%,0.989%,0.338%,4.64%,-0.428%,12.2%,2.59%,1.02%,0.38%
CCOC(=O)O[C@]1(C(=O)OCCl)CC[C@H]2[C@@H]3CCC4=CC(=O)C=C[C@]4(C)[C@H]3[C@@H](O)C[C@@]21C,1.63%,4.19%,2.28%,3.44%,2.53%,2.56%,1.32%,-2.17%,3.04%,-2.19%
CC(C)(C#N)c1cc(Cn2cncn2)cc(C(C)(C)C#N)c1,1.13%,0.615%,0.764%,-0.00856%,0.325%,1.21%,2.39%,-0.235%,2.45%,1.01%
CCCCCCCCCCC[C@@H](C[C@@H]1OC(=O)[C@H]1CCCCCC)OC(=O)[C@H](CC(C)C)NC=O,-2.1%,-1.45%,-1.06%,-1.8%,-0.97%,0.864%,-6.06%,-1.86%,-3.34%,0.12%
Cc1ncc([N+](=O)[O-])n1CC(O)CCl (stereo not given),1.6%,-0.696%,3.64%,1.89%,2.83%,1.22%,6.21%,1.59%,4.35%,0.346%
COc1cc2ncnc(Nc3ccc(F)c(Cl)c3)c2cc1OCCCN1CCOCC1,3.09%,-0.0268%,1.03%,-0.279%,1.46%,4.13%,-1.23%,-5.34%,-6.03%,0.759%
Cc1ncc(CO)c(CO)c1O,0.532%,1.29%,0.82%,0.826%,-0.552%,2.21%,1.1%,0.59%,0.153%,-0.917%
C=C1/C(=C\C=C2/CCC[C@]3(C)[C@@H]([C@H](C)CCCC(C)(C)O)CC[C@@H]23)C[C@@H](O)C[C@@H]1O,2.73%,4.49%,6.36%,1.22%,5.14%,4.52%,2.64%,9.51%,2.83%,-1.15%
CN(C)CCCN1c2ccccc2Sc2ccc(C(F)(F)F)cc21,1.07%,1.48%,0.326%,0.717%,3.34%,0.498%,-0.762%,2.79%,0.329%,-5.35%
COc1cccc2c1C(=O)c1c(O)c3c(c(O)c1C2=O)C[C@@](O)(C(C)=O)C[C@@H]3O[C@H]1C[C@H](N)[C@H](O)[C@H](C)O1,55.5%,56.5%,54.9%,43.6%,53%,56.3%,62.2%,57.2%,46.8%,66.3%
O=S(=O)(O)Oc1ccc(C(c2ccc(OS(=O)(=O)O)cc2)c2ccccn2)cc1,-1.54%,-1.27%,-2.88%,-1.22%,-0.859%,-1.53%,-1.57%,-2.15%,-2.91%,0.476%
CN1CCN(CCCN2c3ccccc3Sc3ccc(C(F)(F)F)cc32)CC1,14.9%,0.958%,12.3%,0.94%,7.39%,8.55%,9.67%,4.53%,-3.52%,0.946%
O.O=[Si]=O.O=[Si]=O.O=[Si]=O.O=[Si]=O.[O]=[Mg].[O]=[Mg].[O]=[Mg],-0.0369%,-0.00885%,-1.3%,0.668%,1.22%,0.613%,-1.22%,0.589%,0.8%,0.62%
NCCc1ccc(O)c(O)c1,-0.86%,1.63%,-0.591%,0.714%,0.908%,-1.23%,5.73%,1.26%,0.907%,-1.27%
C#Cc1cccc(Nc2ncnc3cc(OCCOC)c(OCCOC)cc23)c1,4.75%,0.211%,3.55%,2.64%,5.69%,6.15%,20.9%,-5.33%,3.91%,1.17%
Nc1c2c(nc3ccccc13)CCCC2,-2.45%,1.21%,-2.4%,-0.673%,-0.0323%,-0.396%,-4.73%,1.29%,-2.15%,-0.353%
CCC(C)(C)C(=O)O[C@H]1C[C@@H](C)C=C2C=C[C@H](C)[C@H](CC[C@@H]3C[C@@H](O)CC(=O)O3)[C@H]21,6.91%,-7.26%,9.48%,1.4%,15.7%,11.3%,60.4%,19%,-11.4%,3.91%
C#CCN[C@@H]1CCc2ccccc21,1.3%,4.12%,1.95%,1.74%,3.31%,-0.441%,12.3%,2.79%,1.93%,0.598%
NNc1nncc2ccccc12,-0.649%,0.926%,-0.1%,1.44%,2.03%,0.883%,-1.94%,2.81%,-2.33%,-0.215%
NNC(=O)c1ccncc1,3.87%,-2.25%,1.93%,0.954%,0.333%,-0.478%,44.1%,3.88%,-2.88%,-0.311%
